Laboratory results reported in PubChem BioAssay AID1845226 (National Center for Advancing Translational Sciences (NCATS), 2023).
Records with an inconclusive call do not appear. Entries that show only a call come without a potency. The source made the active and inactive calls. Calls follow the shape of the dose curve; as a rule, active = well fitted inhibition curve with a large enough effect; inconclusive = small, poorly fitted or top-dose-only effect; inactive = no such curve, though single readings can be large or run the other way.
Potency is read from the fitted curve at half-maximal effect.

Test: Confirmatory fluorescence-based thiol-reactive (MSTI) qHTS assay for identification of artifact compounds
Settings: MSTI thiol-reactivity probe, 1 h; series mostly up to 39.2 µM
Text: PI: Alexander Tropsha Ph.D. UNC Eshelman School of Pharmacy University of North Carolina, Chapel Hill, North Carolina Hits from high-throughput screening (HTS) of chemical libraries are often false positives due to their interference with the assay detection technology. In response to this problem, we generated the largest publicly available library of chemical liabilities and developed a free webtool to predict HTS artifacts, both of which are described herein. More specifically, we generated, curated, and integrated HTS datasets for thiol reactivity, redox activity, and luciferase (firefly and nano) activity. Using these curated datasets, we developed and validated several Quantitative Structure-Interference Relationship (QSIR) models to predict nuisance behavior. […] These models were employed for virtual profiling of the National Center for Advancing Translational Science's (NCATS) in-house library, and 256 compounds for each assay were selected for the experimental validation of nuisance behavior. The BA for these external predictions ranged from 58 to 78% for compounds within the applicability domains of the models. […] The models developed in this study, along with aggregation models previously developed by our group (SCAM Detective) were implemented in "Liability Predictor," an online tool which may be used as part of chemical library design or for triaging HTS hits. Both the models and the curated datasets are publicly available at https://liability.mml.unc.edu/.
PROTOCOL TABLE SEQUENCE No. (e.g., 1, 2, 3, etc.); PARAMETER (e.g., Cells, Incubation, Reagent, etc.); VALUE; DESCRIPTION. 1; Reagent; 4 uL; […]. 2; Compounds and control; 16 nL; Kalypsis pin tool (Wako USA) equipped with a 1536-well pin head. 3; Incubation; 1 hour. 4; Detection; Fluorescence, ViewLux microplate reader, 525 nm excitation, 598 nm emission. NOTES (numbers refer to Sequence numbers above) 1. Assays determining (E)-2-(4-mercaptostyryl)-1,3,3-trimethyl-3H-indol-1-ium (MSTI) reactivity were performed as previously described in the literature with modifications for the quick identification of compounds reacting with thiol. In brief, 4 uL of MSTI or positive control Acetyl-MSTI (final concentrations of 4 uM and 4 uM, respectively) in assay buffer (2% DMSO in 1X PBS pH 7.4) was dispensed into all wells of a 1536-well assay plate (solid-bottom black plate; Greiner Bio One, Monroe, NC). 2. A Wako Pin-tool (Wako Automation, Richmond, VA) was used to transfer 16 nL of compounds (consisting of 7-plates in qHTS format, final concentration range 18.3 nM to 114 uM) or control MLS001163887 (final concentration range 1.22 nM to 40 uM). 3. Plates were centrifuged (121xg, 15 seconds) and incubated for 1 hour at room temperature protected from light. 4. Samples were read for fluorescence (Ex/Em = 525(20)/598(25) nm) on a ViewLux CCD imager (PerkinElmer). Data were normalized to Acetyl-MSTI (0% activity) and MSTI (100% activity) and the resulting percent inhibition data were fitted to a 4-parameter Hill equation using NCATS in-house software.
In the case of O=S(=O)(Nc1ccc(S(=O)(=O)Nc2nccs2)cc1)c1ccc2ccccc2c1, the Potency was “inactive”.
For O=C(Nc1ccc2oc(-c3cccc4c(Br)cccc34)nc2c1)c1cccnc1, the Potency was “inactive”.
For O=C1c2ccccc2C(=O)c2c(O)c(O)cc(O)c21, the Potency was 0.612 µM (active).
With CCCS(=O)(=O)N1CCCC(C(=O)NCCCOC)C1 (stereo not given) the Potency was “inactive”.
In the case of O=S(=O)(O)c1ccc(N=Nc2cc(S(=O)(=O)O)c3ccccc3c2O)c2ccccc12, the Potency was 0.194 µM (active).
With Fc1ccc2c(c1)-c1nc(-c3ccccc3)cc(-c3ccccc3)c1CO2 the Potency was “inactive”.
With CCN(CC)c1ccc(-c2nc(-c3ccccn3)no2)cc1[N+](=O)[O-] the Potency was “inactive”.
In the case of O=C1CCCc2[nH]c(=O)c(-c3nc(-c4cccc([N+](=O)[O-])c4)cs3)cc21, the Potency was 3.86 µM (active).
For CC(=O)O[C@H]1C[C@@H]2CC[C@@H]3[C@H](CC[C@@]4(C)[C@H]3C[C@H](N3CC[N+](C)(C)CC3)[C@@H]4OC(C)=O)[C@@]2(C)C[C@@H]1N1CC[N+](C)(C)CC1, the Potency was “inactive”.
With CC1CC(C)CN(c2oc(-c3ccc(OCc4ccc(Cl)cc4)cc3)nc2C#N)C1 (stereo not given) the Potency was “inactive”.
For O=C(Cn1cc(SCc2ccccc2F)c2ccccc21)N1CCCCC1, the Potency was “inactive”.
For CCOc1ccc(NC(=O)c2cnc(Nc3ccccc3OC)c3ccccc23)cc1, the Potency was “inactive”.
In the case of CCCCCCCCCCCCCCCC(=O)N[C@H](CN1CCOCC1)[C@H](O)c1ccccc1, the Potency was 12.2 µM (active).
For Cc1ccc(NS(=O)(=O)c2cc3c(cc2N2CCC2)NC(=O)CC3)cc1C, the Potency was “inactive”.
In the case of Ic1ccc(Nc2nc(NCCN3CCOCC3)nc(N3CCOCC3)n2)cc1, the Potency was “inactive”.
With Cc1ccc(S(=O)(=O)Nc2ccc(F)cc2C(=O)Nc2nc(-c3ccccc3)cs2)cc1 the Potency was “inactive”.
For O=C(CNC(=O)C(c1ccccc1)c1ccccc1)OCC(=O)c1ccc2ccccc2c1, the Potency was “inactive”.
With CCCC12CN3CC(C)(CN(C1)C3c1ccc(CC)cc1)C2=O (stereo not given) the Potency was “inactive”.
In the case of CCOC(=O)c1c(C)c(C(=O)NCc2ccc(Cl)cc2)c(C)n1CC, the Potency was “inactive”.
For COc1ccc(C(=O)O)cc1Nc1nc2ccc(C)cc2n2cnnc12, the Potency was “inactive”.
In the case of COc1ccc([C@H]2C[C@H](O)[C@@H](n3cc(C4CC4)nn3)CN2C(=O)c2cccs2)cc1, the Potency was “inactive”.
For O=C(CCn1c(=O)c2cccn2c2cccnc21)N1CCN(c2ccccc2F)CC1, the Potency was “inactive”.
In the case of O=C(COc1cccc(Cl)c1)N1CCC(c2nc3ccccc3o2)CC1, the Potency was “inactive”.
For COC(=O)c1c(OCc2ccccn2)cc(=O)n2c1CCN(C(=O)c1n[nH]c3c1CCCC3)CC2, the Potency was “inactive”.
In the case of CCOC(=O)C(C)Sc1ccc2nnc(-c3ccc(F)cc3)n2n1 (stereo not given), the Potency was “inactive”.
With COc1ccc2oc(=O)cc(CN3CCN(C(=O)c4ccccc4F)CC3)c2c1 the Potency was “inactive”.
In the case of O=S(=O)(O)c1ccc(N=Nc2c(O)ccc3cc(S(=O)(=O)O)ccc23)cc1, the Potency was 6.12 µM (active).
With CSc1ncc(C(=O)NCc2ccccc2)c(-c2ccccc2)n1 the Potency was “inactive”.
With O=C(O)c1ccccc1[N+](=O)[O-] the Potency was “inactive”.
With CC[C@H]1OC(=O)[C@H](C)[C@@H](O[C@H]2C[C@@](C)(OC)[C@@H](O)[C@H](C)O2)[C@H](C)[C@@H](O[C@@H]2O[C@H](C)C[C@H](N(C)C)[C@H]2O)[C@](C)(O)C[C@@H](C)C(=O)[C@H](C)[C@@H](O)[C@]1(C)O the Potency was “inactive”.
With CC(C)(C)C(=O)NC1(C(F)(F)F)C(=O)Nc2c1c(=O)[nH]c(=O)n2-c1ccccc1 (stereo not given) the Potency was “inactive”.
In the case of COc1ccc(NC(=O)C(C)n2nc(-c3cc(C)ccc3C)c3c(c2=O)CCCC3)cc1 (stereo not given), the Potency was “inactive”.
With Cc1ccc(NC(=O)Cn2c(=O)oc3cc(S(=O)(=O)N4CCCCC4)ccc32)c(Cl)c1 the Potency was “inactive”.
For OCC1=C[C@@H](O)[C@@H]2C=CO[C@@H](OC3O[C@H](CO)[C@@H](O)[C@H](O)[C@H]3O)[C@H]12 (stereo not given in full), the Potency was “inactive”.
In the case of CCOc1ccc(CNC(=O)c2ccc3nc(CC)c(CC)nc3c2)cc1OC, the Potency was “inactive”.
In the case of O=C(O)c1c(O)c(O)cc2ccccc12, the Potency was “inactive”.
With O=C(O)c1ccc(-n2c(/C=C\c3ccc(O)cc3)nc3ccccc3c2=O)cc1 the Potency was “inactive”.
In the case of Nc1ccc(F)cc1F, the Potency was “inactive”.
For Cc1ccc(OCCn2c(CCNC(=O)OC(C)(C)C)nc3ccccc32)cc1, the Potency was “inactive”.
For CCCN(C(=O)Cc1c(C(=O)O)[nH]c2ccc(Cl)cc12)c1ccc(OCC)cc1, the Potency was “inactive”.
